From PubChem BioAssay
This is a sample that favours compounds with a hit; in the whole collection about 0.89% have one here.
CIT2 TOR yeast = alters CIT2-GFP fluorescence in TOR pathway yeast screen; S. cerevisiae CIT2-GFP strain, flow cytometry, 3 h; 100 means same as DMSO wells; GFP response vs DMSO, % at 10 µM; hit rate 0.065% among 320,000; AID 2029;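 active = GFP response relative to DMSO above a set limit, near the screen mean plus 3 SD, cut at about 150% in these data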;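 also: ratio of well median GFP fluorescence to mean of DMSO wells on the plate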
LAP4-GFP MLPCN = yeast TOR pathway LAP4-GFP modulation; S. cerevisiae LAP4-GFP multiplex, flow cytometry GFP, 3 h; median GFP as percent of DMSO wells; GFP response vs DMSO, % at 10 µM; hit rate 0.34% among 320,000;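 active = GFP response vs DMSO above a set limit, about the screen mean plus 3 SD, cut at about 150% in these data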
AGP1-GFP MLPCN = alters AGP1-GFP fluorescence in TOR pathway yeast screen; S. cerevisiae AGP1-GFP multiplex flow cytometry, 3 h; GFP as percent of DMSO wells; GFP response vs DMSO, % at 10 µM; hit rate 0.02% among 320,000; AID 2066;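 active = GFP response relative to DMSO above a set limit, near screen average plus 3 SD, cut at about 150% in these data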;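 also: median GFP channel fluorescence of the gated AGP1 strain per well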
RPL19A-GFP yeast = alters RPL19A-GFP fluorescence in TOR pathway yeast screen | hit rate 0.3% among 330,000 | S. cerevisiae RPL19A-GFP strain, flow cytometry, 3 h; active compounds read low | AID 2025 | percent response vs DMSO, % at 10 µM;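 active = percent response vs DMSO below 50%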;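 also: median channel GFP fluorescence of the barcoded RPL19A-GFP strain; lower means less RPL19A-GFP as with rapamycin TOR inhibition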
MEP2 TOR yeast = modulators of TOR pathway MEP2-GFP in S. cerevisiae | GFP response vs DMSO, % at 10 µM | S. cerevisiae MEP2-GFP strain, flow cytometry GFP, 3 h; 100% = DMSO control level | hit rate 0.51% among 330,000;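 active = GFP response versus DMSO above a set limit, roughly screen mean plus 3 SD, cut at about 180% in these data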;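 also: median GFP fluorescence of the barcode-gated MEP2-GFP cells per well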
LAP4-GFP pick2 = reconfirmed LAP4-GFP TOR pathway modulator in yeast | shares compounds with LAP4-GFP MLPCN | S. cerevisiae LAP4-GFP strain, flow cytometry GFP, 3 h | GFP response vs DMSO, % at 10 µM | hit rate 20% among 590 | AID 2621;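 active = GFP signal as percent of the solvent control above about 150%, meaning raised reporter expression, limit read from the data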
MEP2-GFP pick2 = reconfirmed MEP2-GFP TOR pathway modulator in yeast; shares compounds with LAP4-GFP MLPCN; S. cerevisiae MEP2-GFP strain, flow cytometry GFP, 3 h; GFP response vs DMSO, % at 10 µM; hit rate 10% among 590;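 active = GFP signal above 150% of the solvent control wells, that is a rise of more than half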;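 also: median channel GFP fluorescence of all gated yeast cells per well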
RPL19A GFP CP2 = reconfirmed modulator of RPL19A-GFP TOR reporter in yeast | S. cerevisiae RPL19A-GFP strain, flow cytometry GFP, 3 h; active compounds read low; 100% means same as DMSO wells | GFP response vs DMSO, % at 10 µM | AID 2623 | shares compounds with LAP4-GFP MLPCN | hit rate 3% among 590;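 active = under 65% GFP response relative to DMSO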;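 also: median GFP channel fluorescence per well over the all cells gate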
CIT2 GFP CP2 = second confirmation of modulators of TOR reporter CIT2-GFP in yeast | shares compounds with LAP4-GFP MLPCN | S. cerevisiae CIT2-GFP strain, flow cytometry GFP, 3 h; DMSO control wells read 100% | GFP response vs DMSO, % at 10 µM | hit rate 8% among 590 | AID 2624;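 active = GFP response vs DMSO above about 150%, limit read from the data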;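 also: median green fluorescence per well over all gated yeast cells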
AGP1-GFP pick2 = second confirmation of modulators of TOR reporter AGP1-GFP in yeast. AID 2643. percent response vs DMSO, % at 10 µM. shares compounds with LAP4-GFP MLPCN. S. cerevisiae AGP1-GFP strain, flow cytometry GFP, 3 h. 590 tested, under 10 active;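 active = over 150 percent of DMSO response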;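 also: median GFP channel fluorescence over all cells without mother daughter split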
Yeast autofluor = yeast s288c autofluorescence artifact, counter-screen | shares compounds with LAP4-GFP MLPCN | S. cerevisiae s288c, 520 nm autofluorescence, flow cytometry, 3 h; active compounds read high; zero means same as solvent-only cells | fluorescence change (kMESF span) at 33 µM | 610 tested, under 10 active;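 active = fluorescence span over the dose series, or activity score, above about 33, limit read from the data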
Of the large screens only hits and unclear results are named; the others gave an inactive call (follow-up assays come after a bar, where shown); [ ] = remark or other dose.

COC(=O)c1cc(-c2c(-c3ccc4c(c3)OCO4)noc2-c2ccsc2)cc([N+](=O)[O-])c1	none
COc1cc(SC)ccc1C(=O)OCC(=O)N1CC(=O)Nc2ccccc21	none
O=C(O)C1(c2ccccc2)CCN(S(=O)(=O)c2ccc(Br)cc2)CC1	none
Cc1cccn2c(=O)c3cc(C(=O)NCCc4ccccc4)c(=N)n(CC4CCCO4)c3nc12 (configuration not stated)	none
CN(C)c1ccc(-c2c(-c3ccc4c(c3)OCO4)noc2-c2ccsc2)cn1	LAP4-GFP MLPCN 155 | LAP4-GFP pick2 inactive | MEP2-GFP pick2 inactive | RPL19A GFP CP2 inactive | CIT2 GFP CP2 inactive | AGP1-GFP pick2 inactive
COc1ccc(NC(=O)CN(C)C(=O)C2(c3ccccc3)CCCC2)cc1	LAP4-GFP MLPCN 152 | LAP4-GFP pick2 inactive | MEP2-GFP pick2 inactive | RPL19A GFP CP2 inactive | CIT2 GFP CP2 inactive | AGP1-GFP pick2 inactive
CCOc1c(Br)cc(/C=C(\C#N)C(=O)NC2CC2)cc1OC	LAP4-GFP MLPCN 154[may fluoresce green] | LAP4-GFP pick2 inactive | MEP2-GFP pick2 inactive | RPL19A GFP CP2 inactive | CIT2 GFP CP2 inactive | AGP1-GFP pick2 inactive
Cc1cccc(C(=O)NC(=S)NNC(=O)Cc2ccccc2)c1	LAP4-GFP MLPCN 209[may fluoresce green] | LAP4-GFP pick2 293 | MEP2-GFP pick2 inactive | RPL19A GFP CP2 inactive | CIT2 GFP CP2 156 | AGP1-GFP pick2 inactive | Yeast autofluor inactive
Cc1ccc(/C(O)=C2\C(=O)C(=O)N(CC(C)O)C2c2ccccn2)cc1 (configuration not stated)	none
COc1ccc(NC(=O)/C(C#N)=C/c2ncc([N+](=O)[O-])n2C)c(OC)c1	LAP4-GFP MLPCN 182 | Yeast autofluor inactive
CCC1(c2ccccc2)ON(c2c(Br)cccc2Br)C1=O (configuration not stated)	none | LAP4-GFP pick2 inactive | MEP2-GFP pick2 inactive | RPL19A GFP CP2 inactive | CIT2 GFP CP2 inactive | AGP1-GFP pick2 inactive | Yeast autofluor inactive
O=C(NCc1ccc2c(c1)OCO2)c1nc(S(=O)(=O)Cc2ccccc2)ncc1Cl	LAP4-GFP MLPCN 175 | Yeast autofluor inactive
CCn1c(CSc2nnc3ccccn23)nc2cc(C(=O)O)ccc21	none
O=C(CSc1ccccn1)N/N=C/c1ccccc1[N+](=O)[O-]	none
CCN1CCN(c2cc(C)c3cc(NC(=O)c4ccc(OC)c(OC)c4)ccc3n2)CC1	none
COc1ccc(C2=NS(=O)(=O)N(C)C(C(=O)N3CCc4ccccc4C3)=C2)cc1OC	none
Clc1ccc(-n2nnnc2-c2ccccc2)cc1	none
CCCCn1c(N)c(N(CC(C)C)C(=O)COC(=O)Cc2c(C)nc3ccccc3c2C)c(=O)[nH]c1=O	none
S=C(Nc1cc(Cl)cc(Cl)c1)N1CCN(c2ccccn2)CC1	none
COc1ccc(C(=O)/C=C2/C(=O)Nc3ccccc32)cc1	LAP4-GFP MLPCN 167 | Yeast autofluor inactive
Cc1cc(NC(=O)CSc2nnc(Nc3ccccc3C)s2)no1	LAP4-GFP MLPCN 153 | LAP4-GFP pick2 inactive | MEP2-GFP pick2 inactive | RPL19A GFP CP2 inactive | CIT2 GFP CP2 inactive | AGP1-GFP pick2 inactive
O=C(COc1ccccc1)NNC(=S)NC(=O)c1ccccc1	LAP4-GFP MLPCN 159 | Yeast autofluor inactive
COc1ccc(C(=O)/C=C2/C(=O)Nc3ccccc32)cc1OC	none | Yeast autofluor inactive
C#CCOCCOCCOCCNc1nc(N2CCN(C(=O)CCCCCCCCCCNC(=O)[C@H](CCCCN)n3cc(CCCC(=O)O)nn3)CC2)nc(N2CCN(C(=O)CCCCCCCCCCNC(=O)[C@H](CCCN=C(N)N)n3cc(C[C@@H](C)CC)nn3)CC2)n1	LAP4-GFP MLPCN 177.6 | LAP4-GFP pick2 inactive | MEP2-GFP pick2 164.7 | RPL19A GFP CP2 inactive | CIT2 GFP CP2 inactive | AGP1-GFP pick2 inactive | Yeast autofluor inactive
COc1ccc(-n2cc(C#N)c(=O)[nH]c2=O)cc1	none
COC(=O)Cc1csc(NC(=O)CSc2nncn2C)n1	LAP4-GFP MLPCN 169 | LAP4-GFP pick2 inactive | MEP2-GFP pick2 inactive | RPL19A GFP CP2 inactive | CIT2 GFP CP2 inactive | AGP1-GFP pick2 inactive
COc1ccc(OC)c(NC(=O)COC(=O)CCCN=C2NS(=O)(=O)c3ccccc32)c1	LAP4-GFP MLPCN 163 | LAP4-GFP pick2 inactive | MEP2-GFP pick2 inactive | RPL19A GFP CP2 inactive | CIT2 GFP CP2 inactive | AGP1-GFP pick2 inactive
CCOc1ccc(CCNC(=O)C2CCCN2C(=O)OCc2ccccc2)cc1OCC (configuration not stated)	none
Cc1cccc(C(=O)OCC(=O)Nc2c(C)n(C)n(-c3ccccc3)c2=O)c1	none
O=C(c1ccc(Cl)cc1)N1CCC(O)(CSc2ccccc2)CC1	none | LAP4-GFP pick2 inactive | MEP2-GFP pick2 inactive | RPL19A GFP CP2 inactive | CIT2 GFP CP2 inactive | AGP1-GFP pick2 inactive
O=C(COc1ccc2c3c(c(=O)oc2c1)CCC3)N1CCCCC1	none
CCN1/C(=C/C=C/C=C/C=C/c2sc3ccccc3[n+]2CC)Sc2ccccc21	RPL19A-GFP yeast inconclusive
CCOC(=O)/C=C1\SCC(=O)N1Cc1ccc(Br)cc1	none (no result: CIT2 TOR yeast)
CCC(CC)C(=O)NN(C(=O)c1ccncc1)C1CC(=O)N(c2ccccc2)C1=O (configuration not stated)	none
CCn1cc(C(=O)N[C@@H](CCSC)C(=O)NCCCOC)c(=O)c2cc3c(cc21)OCO3	none
Cc1ccc(CN2C(=O)[C@@H]3Cc4c([nH]c5ccccc45)C(C)(C)N3C2=O)cc1	none
Cc1ccc(S(=O)(=O)/N=C(/Sc2ccccc2C(=O)O)c2ccccc2)cc1	none | LAP4-GFP pick2 inactive | MEP2-GFP pick2 inactive | RPL19A GFP CP2 inactive | CIT2 GFP CP2 inactive | AGP1-GFP pick2 inactive
CCc1c(C)sc(NC(=S)N2CC(C)OC(C)C2)c1C(=O)OC (configuration not stated)	none
